The list is not random: actives were taken first. Their share in the collection is about 3.5%.
MITF inh: inhibitors of human MITF. AlphaScreen MITF homodimerization, bead proximity signal. inhibition, % at 2.6 µM. AID 1259374. O75030. actives 0.91% (n = 650,000); in the data active means inhibition above about 50%;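 further: 0% = vehicle wells with protein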
GPR151 ag: activators of human GPR151. Q8TDV0. PathHunter beta-arrestin GPR151 cells, luminescence. activation, % at 11.2 µM. actives 1% (n = 650,000). AID 1508602; in the data active means activation above about 4.9%;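 further: 0% = median of compound wells and 100% = cells with positive control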
TEAD-YAP inh: TEAD-YAP interaction inhibition; HEK-TIYL cells, TEAD-Gal4/YAP UAS-luciferase luminescence; inhibition, % at 9.12 µM; actives 1.4% (n = 640,000); in the data active means inhibition above about 32%;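 further: 0% = median of test compound wells and 100% = reference inhibitor wells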
FBW7 act: activators of human E3 ligase FBW7 | Q969H0 | AlphaScreen FBW7–phospho-cyclin E peptide binding, activator screen | normalized activity (activation), % at 26.1 µM | actives 0.13% (n = 650,000); in the data active means normalized activity above about 1.9%;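 further: purified mutant Fbw7 with reduced substrate affinity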
Target sequence (Q969H0 whole entry, looked up): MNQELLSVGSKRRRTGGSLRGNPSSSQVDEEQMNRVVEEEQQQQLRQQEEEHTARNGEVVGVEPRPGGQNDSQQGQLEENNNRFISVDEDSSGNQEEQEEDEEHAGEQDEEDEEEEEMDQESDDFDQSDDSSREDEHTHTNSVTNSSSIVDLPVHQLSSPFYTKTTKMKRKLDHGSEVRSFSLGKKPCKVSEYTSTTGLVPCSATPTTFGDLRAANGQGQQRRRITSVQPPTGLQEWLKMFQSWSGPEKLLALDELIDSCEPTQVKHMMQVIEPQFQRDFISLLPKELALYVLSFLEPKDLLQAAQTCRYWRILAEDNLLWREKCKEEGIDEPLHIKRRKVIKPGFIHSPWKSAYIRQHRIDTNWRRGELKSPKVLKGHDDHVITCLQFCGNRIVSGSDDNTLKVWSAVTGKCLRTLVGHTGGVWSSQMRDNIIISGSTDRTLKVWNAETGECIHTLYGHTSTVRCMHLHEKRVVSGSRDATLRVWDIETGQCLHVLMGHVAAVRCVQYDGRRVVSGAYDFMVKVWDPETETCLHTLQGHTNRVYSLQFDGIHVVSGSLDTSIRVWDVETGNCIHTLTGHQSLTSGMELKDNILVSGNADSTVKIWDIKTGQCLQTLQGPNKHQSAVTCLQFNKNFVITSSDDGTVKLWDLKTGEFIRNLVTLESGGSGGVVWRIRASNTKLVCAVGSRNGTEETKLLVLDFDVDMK
Numbers without * were called inactive.

SMILES	MITF inh	GPR151 ag	TEAD-YAP inh	FBW7 act
CC(C)CC(NCC(O)Cn1c2ccccc2c2ccccc21)C(=O)O (stereo unspecified)	-7	1	0	0
Cc1c(C(=O)N2CCCC2)sc2ncnc(N3CCCCC3C)c12 (stereo unspecified)	14	0	-2	1
Cn1cc(-c2ccc3cnc(Nc4ccc(-n5cnc(N6CCOCC6)n5)cc4)nc3c2Cl)cn1	6	0	56*	0
OC1(c2ccc(F)cc2)CSC2=NCCN21 (stereo unspecified)	16	0	-16	0
COC(=O)C1=CN(CCc2ccccc2)C=C(C(=O)OC)C1c1ccc2c(c1)OCO2	2	0	-3	3.2*
CC(=O)Nc1ccc(Nc2nc(-c3cccc(N)c3)nc3c2ncn3-c2ccsc2)cc1	-2	3	43*	0
O=C(Nc1ccccc1Cl)c1cc([N+](=O)[O-])ccc1Cl	4	2	36*	0
O=C(c1cccs1)N1CCN(c2nc3nonc3nc2NC2CCCC2)CC1	8	-2	2	0
C=C(C)C(=O)Nc1sc(C)c(-c2ccccc2)c1C(N)=O	12	1	-15	0
NCCCC[C@@H]1NC(=O)[C@@H]2C[C@H](NC(=O)c3ccc4ccccc4c3)CN2C1=O	-9	-1	-12	0
COc1ccc(CC(=O)Nc2c3c(nn2-c2ccccc2)CS(=O)C3)cc1 (stereo unspecified)	-5	-1	9	0
O=[N+]([O-])c1ccc(S(=O)(=O)N2CCN(Cc3ccccc3)CC2)cc1	45	1	3	0
CCOc1ccc(C2Nc3ccccc3C(=O)N2c2ccc3ccccc3c2)cc1 (stereo unspecified)	1	-7	74*	0
COC(C(=O)N1CCc2c(cnc(C)c2CNC(=O)Cn2ccnc2)C1)c1ccccc1 (stereo unspecified)	6	0	2	0
CCN1/C(=C/c2ccc3ccccc3[n+]2CC)Sc2c1ccc1ccccc21	43	1	87*	0
CCOc1ccccc1OCC(=O)N/N=C(/C)c1ccc(Cl)cc1	9	0	69*	0
CNC(=O)c1ccc2c(c1)N=C(C)c1cc(Cl)ccc1S2	-4	0	2	0
CCSc1nc(-c2ccccc2)c(NC(=O)c2ccco2)s1	11	0	-10	1.9*
NCC(=O)N1CC(C(=O)Nc2nc3ccc(-c4cn[nH]c4)cc3s2)C(c2ccccc2)C1 (stereo unspecified)	-11	-2	9	0
O=C(O)c1cc(-c2ccc(O)c(O)c2)nc2n[nH]c(-c3ccccc3)c12	81*	1	-8	0
CCOC(=O)c1cnc2c(OC)cccc2c1Nc1ccc(OC)c(OC)c1	17	0	45*	0
NCc1nn(CCc2ccccn2)c(=O)c2ccccc12	26	0	59*	1
Cn1nc(CC(=O)Nc2ccc3c(c2)OCCO3)c2ccccc2c1=O	-6	-1	50*	0
CCCC(=O)Nc1ccc(Oc2ccc3c(c2)C(=O)NC3=O)cc1	15	-1	-6	0
Cc1ccccc1NC(=O)Cn1nnc(C(=O)NCc2cccs2)c1N	-12	-1	46*	0
SMILES	MITF inh	GPR151 ag	TEAD-YAP inh	FBW7 act
O=C(Nc1cc(-c2nc3ccccc3s2)ccc1Cl)c1ccccc1Cl	6	-2	-9	0
CN(C(=O)CN1C(=O)COc2c1cc(Cl)c1cccnc21)C1CCCCC1	-6	0	-6	0
O=C(O)C1Nc2c(O)cccc2C2C=CCC12 (stereo unspecified)	108*	2	-3	0
c1cncc(CNc2nc(Nc3nccc4ccccc34)nc3c2ncn3-c2ccsc2)c1	33	0	59*	0
CC(=O)Nc1cccc(-c2cnc3c(N4CCOCC4)nccn23)c1	11	-1	79*	-1
COc1ccc(C(=O)Nc2noc3ccccc23)cc1	-5	-11	86*	0
CCOC(=O)c1[nH]c(C)c(C(=O)c2ccccc2)c1C	7	2	48*	0
c1ccc(-c2nnc(-c3ccccc3)o2)cc1	2	-7	-34	0
CN1CCN(CC(=O)N2c3ccccc3Sc3ccc(C(F)(F)F)cc32)CC1	-6	2	2	0
COc1ccc(NC(=O)C2(N(Cc3ccco3)C(=O)Cc3nc(N)n[nH]3)CCCCC2)cc1	23	-2	-8	0
CNC(=O)[C@@H]1C[C@@H](NCc2cccc(OC)c2)CN1Cc1ccc2ccccc2c1	3	2	4	0
CC(C(=O)O)N1C(=O)c2ccc(F)cc2C1=O (stereo unspecified)	9	1	-8	0
CCN(CC)C(=O)c1sc2nc3ccc(C(C)C)cc3cc2c1N	-10	0	-5	0
O=C(CCc1ccccc1)NN1C(=O)CCC1=O	-2	0	-2	0
Cc1nn(C)c(C)c1-c1cc(Nc2ccc(Oc3ccccc3)cc2)nc(N)n1	40	-1	54*	0
COc1ccc(C2C(C(=O)N3CCC(C)CC3)c3ccccc3C(=O)N2C2CCCCC2)cc1 (stereo unspecified)	-2	1	8	0
Cc1ccc(-n2c(C)cc(/C=C3/C(=N)N4C=CSC4=NC3=O)c2C)c(C)c1	-2	-1	64*	0
COc1cc(/C=C(/C#N)C(=O)Nc2ccc(O)cc2)ccc1O	17	1	47*	0
COc1ccccc1/C=N/NC(=O)N/N=C/c1ccccc1OC	16	1	-4	0
Cc1cc(C)c2oc(-c3ccc(N)cc3O)nc2c1	3	-1	37*	0
OCCCNc1ccc2ncc(-c3ccc(OC(F)(F)F)cc3)n2n1	14	-1	0	0
COc1cccc(C2c3c(oc4ccc(C)cc4c3=O)C(=O)N2CCN2CCOCC2)c1 (stereo unspecified)	-6	1	-18	0
Cc1ccc2c(NC(=O)c3ccccc3F)noc2n1	-8	-2	-10	0
Cc1ccc(CCNC(=O)c2c(N)[nH]n3c(=O)c4ccccc4nc23)cc1	4	-1	35*	0
CCOc1ccccc1C1CC(=O)NC(SCC(=O)OC)=C1C#N (stereo unspecified)	7	0	59*	0
SMILES	MITF inh	GPR151 ag	TEAD-YAP inh	FBW7 act
O=C(Nc1ccc2[nH]ncc2c1)c1ccc(OC2CCOCC2)nc1	21	0	48*	0
COc1ccc(NC(=O)CCc2c(C)nc3cc(-c4ccccc4OC)nn3c2C)cc1	-7	0	-27	0
CCCCOc1ccc(/C=c2\sc3nc(-c4ccc(Cl)cc4)nn3c2=O)cc1	-4	1	0	0
COc1ccc(-c2cc3ccc(O)c(CN4CCOCC4)c3oc2=O)cc1	8	-1	-3	0
CS(=O)(=O)N(CC(=O)Nc1ccc(F)cc1)c1ccccc1F	-7	-1	-10	0
COC(=O)c1ccc2c(=O)n(CC3CCCO3)c(SCC(=O)Nc3ccc(C)c(Cl)c3)nc2c1 (stereo unspecified)	-4	0	-7	3.5*
